Test results from PubChem BioAssay AID1159580 (chemical genetic matrix, 2015).
Out of some 5,500 compounds screened, about 2,000 (36%) were called active. About 18% were inconclusive and are not listed. Some of the results follow. Unmarked numbers belong to inactive results. Cut-off read from the data, not from the text of the source: active = normalized growth mostly below about 0.91 (no sharp cut-off); inconclusive = no clear call, values can overlap the other calls; inactive = mostly above about 0.92.

Assay: chemical genetic growth profiling, strain panel (AID 1159580);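 note: tested at 20 µM; growth read once vehicle control cultures reached saturation at 30 °C; 1 = growth at the plate median or of vehicle wells; lower values mean less growth of the strain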
Settings: S. cerevisiae deletion strains, growth OD

Which normalized growth (locus YAL013W, strain DEP1, active compounds read low) does the source give for `Clc1ccc(C(OCCN2CCCCC2)c2ccccc2)cc1` (stereo not drawn) here?
Its normalized growth is 1.

What about the normalized growth (locus YAL021C, strain ccr4, active compounds read low) of the same molecule?
Its normalized growth is 0.954.

What about the normalized growth (locus YAL026C, strain drs2, active compounds read low) of the same molecule?
The normalized growth was 1.02.

What about the normalized growth (locus YAL030W, strain snc1, active compounds read low) of the same molecule?
Its normalized growth is 1.01.

What about the normalized growth (locus YBL061C, strain skt5, active compounds read low) of the same molecule?
The normalized growth was 1.02.

And the normalized growth (locus YBR009C, strain hhf1, active compounds read low)?
Its normalized growth is 1.

What about the normalized growth (locus YBR021W, strain FUR4, active compounds read low) of the same molecule?
The normalized growth was 0.833 (active).

And the normalized growth (locus YBR023C, strain chs3, active compounds read low)?
Its normalized growth is 1.02.

What about the normalized growth (locus YBR171W, strain sec66, active compounds read low) of the same molecule?
Its normalized growth is 1.02.

And the normalized growth (locus YBR229C, strain ROT2, active compounds read low)?
Its normalized growth is 0.999.

What about the normalized growth (locus YBR231C, strain swc5, active compounds read low) of the same molecule?
The normalized growth was 1.01.

What about the normalized growth (locus YBR279W, strain paf1, active compounds read low) of the same molecule?
The normalized growth was 1.02.

And the normalized growth (locus YCL011C, strain gbp2, active compounds read low)?
The normalized growth was 1.03.

What about the normalized growth (locus YCL016C, strain dcc1, active compounds read low) of the same molecule?
The normalized growth was 1.03.

And the normalized growth (locus YCL029C, strain bik1, active compounds read low)?
The normalized growth was 1.01.

And the normalized growth (locus YCL061C, strain MRC1, active compounds read low)?
Its normalized growth is 1.02.

What about the normalized growth (locus YCL069W, strain vba3, active compounds read low) of the same molecule?
The normalized growth was 1.02.

And the normalized growth (locus YCR088W, strain abp1, active compounds read low)?
The normalized growth was 1.02.

And the normalized growth (locus YDL005C, strain med2, active compounds read low)?
Its normalized growth is 1.01.

What about the normalized growth (locus YDL035C, strain GPR1, active compounds read low) of the same molecule?
The normalized growth was 0.986.

And the normalized growth (locus YDL040C, strain nat1, active compounds read low)?
Its normalized growth is 1.02.

What about the normalized growth (locus YDL074C, strain BRE1, active compounds read low) of the same molecule?
The normalized growth was 0.947.

What about the normalized growth (locus YDL101C, strain DUN1, active compounds read low) of the same molecule?
Its normalized growth is 1.

What about the normalized growth (locus YDL134C, strain PPH21, active compounds read low) of the same molecule?
The normalized growth was 0.995.

What about the normalized growth (locus YDL185W, strain tfp1, active compounds read low) of the same molecule?
Its normalized growth is 1.

And the normalized growth (locus YDL192W, strain arf1, active compounds read low)?
The normalized growth was 1.01.

What about the normalized growth (locus YDR001C, strain nth1, active compounds read low) of the same molecule?
Its normalized growth is 1.02.

And the normalized growth (locus YDR069C, strain doa4, active compounds read low)?
Its normalized growth is 0.969.

And the normalized growth (locus YDR101C, strain arx1, active compounds read low)?
The normalized growth was 0.982.

What about the normalized growth (locus YDR137W, strain rgp1, active compounds read low) of the same molecule?
The normalized growth was 1.21 [resistant] (active).

And the normalized growth (locus YDR150W, strain NUM1, active compounds read low)?
The normalized growth was 1.01.

And the normalized growth (locus YDR159W, strain sac3, active compounds read low)?
Its normalized growth is 1.03.

What about the normalized growth (locus YDR162C, strain NBP2, active compounds read low) of the same molecule?
Its normalized growth is 0.993.

What about the normalized growth (locus YDR195W, strain ref2) of the same molecule?
Its normalized growth is 1.07.

What about the normalized growth (locus YDR297W, strain sur2, active compounds read low) of the same molecule?
Its normalized growth is 1.03.

And the normalized growth (locus YDR318W, strain mcm21, active compounds read low)?
Its normalized growth is 0.983.

And the normalized growth (locus YDR334W, strain swr1, active compounds read low)?
Its normalized growth is 1.03.

What about the normalized growth (locus YDR335W, strain msn5, active compounds read low) of the same molecule?
Its normalized growth is 1.03.

And the normalized growth (locus YDR388W, active compounds read low)?
Its normalized growth is 0.924 (active).

And the normalized growth (locus YDR392W, strain spt3, active compounds read low)?
The normalized growth was 1.04.

And the normalized growth (locus YDR502C, strain sam2, active compounds read low)?
The normalized growth was 0.983.

What about the normalized growth (locus YEL003W, strain gim4, active compounds read low) of the same molecule?
Its normalized growth is 1.01.

What about the normalized growth (locus YEL037C, strain rad23, active compounds read low) of the same molecule?
Its normalized growth is 1.02.

What about the normalized growth (locus YEL061C, strain CIN8 (second series), active compounds read low) of the same molecule?
Its normalized growth is 1.03.

And the normalized growth (locus YEL061C, strain CIN8, active compounds read low)?
The normalized growth was 1.01.

And the normalized growth (locus YER015W, strain faa2, active compounds read low)?
Its normalized growth is 1.02.

What about the normalized growth (locus YER016W, strain bim1, active compounds read low) of the same molecule?
Its normalized growth is 1.02.

What about the normalized growth (locus YER110C, active compounds read low) of the same molecule?
Its normalized growth is 1.

What about the normalized growth (locus YER111C, strain swi4, active compounds read low) of the same molecule?
The normalized growth was 1.01.

And the normalized growth (locus YER155C, strain BEM2 (second series), active compounds read low)?
Its normalized growth is 1.01.

What about the normalized growth (locus YER155C, strain BEM2, active compounds read low) of the same molecule?
The normalized growth was 1.

What about the normalized growth (locus YER167W, strain BCK2, active compounds read low) of the same molecule?
The normalized growth was 0.998.

What about the normalized growth (locus YFR010W, strain ubp6, active compounds read low) of the same molecule?
Its normalized growth is 0.986.

And the normalized growth (locus YGL078C, strain dbp3, active compounds read low)?
Its normalized growth is 0.99.

And the normalized growth (locus YGL086W, strain mad1, active compounds read low)?
The normalized growth was 0.974.

And the normalized growth (locus YGL167C, strain pmr1, active compounds read low)?
Its normalized growth is 1.02.

What about the normalized growth (locus YGL173C, strain kem1, active compounds read low) of the same molecule?
Its normalized growth is 1.01.

And the normalized growth (locus YGL227W, strain vid30, active compounds read low)?
Its normalized growth is 1.02.

And the normalized growth (locus YGL240W, strain doc1, active compounds read low)?
Its normalized growth is 1.02.

What about the normalized growth (locus YGL248W, strain PDE1, active compounds read low) of the same molecule?
Its normalized growth is 0.99.

And the normalized growth (locus YGL253W, strain hxk2, active compounds read low)?
The normalized growth was 1.02.

And the normalized growth (locus YGR078C, strain PAC10, active compounds read low)?
The normalized growth was 0.977.

And the normalized growth (locus YGR135W, strain pre9, active compounds read low)?
Its normalized growth is 0.951.

And the normalized growth (locus YGR229C, strain SMI1, active compounds read low)?
Its normalized growth is 0.901.

And the normalized growth (locus YGR252W, strain gcn5, active compounds read low)?
Its normalized growth is 0.888.

And the normalized growth (locus YHR013C, strain ard1, active compounds read low)?
The normalized growth was 0.895.

What about the normalized growth (locus YHR027C, strain rpn1, active compounds read low) of the same molecule?
The normalized growth was 1.03.

And the normalized growth (locus YHR030C, strain SLT2, active compounds read low)?
The normalized growth was 1.

What about the normalized growth (locus YHR079C, strain IRE1 (second series), active compounds read low) of the same molecule?
Its normalized growth is 0.994.

And the normalized growth (locus YHR094C, strain hxt1, active compounds read low)?
Its normalized growth is 0.997.

What about the normalized growth (locus YHR129C, strain ARP1, active compounds read low) of the same molecule?
The normalized growth was 1.

And the normalized growth (locus YHR142W, strain chs7, active compounds read low)?
The normalized growth was 1.01.

What about the normalized growth (locus YHR200W, strain rpn10, active compounds read low) of the same molecule?
The normalized growth was 0.989.

What about the normalized growth (locus YIL066C, strain RNR3, active compounds read low) of the same molecule?
The normalized growth was 0.988.

And the normalized growth (locus YIL073C, strain SPO22, active compounds read low)?
The normalized growth was 1.12.

And the normalized growth (locus YIL125W, strain kgd1, active compounds read low)?
The normalized growth was 1.

And the normalized growth (locus YIR030C, strain dcg1, active compounds read low)?
The normalized growth was 0.996.

And the normalized growth (locus YJL092W, strain hpr5, active compounds read low)?
Its normalized growth is 1.02.

And the normalized growth (locus YJL095W, strain BCK1 (second series), active compounds read low)?
Its normalized growth is 1.03.

And the normalized growth (locus YJL095W, strain BCK1, active compounds read low)?
The normalized growth was 0.913.

And the normalized growth (locus YJL115W, strain asf1, active compounds read low)?
Its normalized growth is 1.02.

And the normalized growth (locus YJL129C, strain trk1, active compounds read low)?
The normalized growth was 1.04.

What about the normalized growth (locus YJL134W, strain LCB3, active compounds read low) of the same molecule?
Its normalized growth is 1.

What about the normalized growth (locus YJL154C, strain vps35, active compounds read low) of the same molecule?
Its normalized growth is 1.01.

And the normalized growth (locus YJL164C, strain tpk1, active compounds read low)?
The normalized growth was 1.02.

And the normalized growth (locus YJL166W, strain qcr8, active compounds read low)?
The normalized growth was 1.01.

And the normalized growth (locus YJL168C, strain set2, active compounds read low)?
The normalized growth was 1.

What about the normalized growth (locus YJL187C, strain SWE1 (second series), active compounds read low) of the same molecule?
The normalized growth was 0.983.
